The text below walks through data of PubChem BioAssay (NCI).

A short description of assay [1]: NCI Yeast Anticancer Drug Screen. Data for the rad50 strain (AID 155).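 Further: 0% = growth of vehicle-only cultures of the same strain.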 The settings on record: S. cerevisiae rad50 strain growth inhibition, stronger effect = higher value. Summed up:
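Relative growth inhibition (compound vs vehicle) was measured in yeast with a defined repair-gene alteration.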

A short description of assay [2]: NCI Yeast Anticancer Drug Screen. Data for the mec2-1 strain (AID 157). To be noted: S. cerevisiae mec2-1 strain, stronger effect = higher value. Put shortly: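 Each compound was tested on mec2-1 yeast, a strain altered in DNA damage repair or cell cycle control. Growth inhibition is reported relative to vehicle.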
The nature of assay [3]: NCI Yeast Anticancer Drug Screen. Data for the sgs1 mgt1 strain (AID 161).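 Further: 0% = growth of cultures given vehicle only.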 To be noted: S. cerevisiae sgs1 mgt1 strain, stronger effect = higher value. Put shortly: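 Genetically altered yeast, compound exposure, growth inhibition relative to vehicle.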
Assay [4] in a line: NCI Yeast Anticancer Drug Screen. Data for the cln2 rad14 strain (AID 165).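 Further: 0% = growth equal to vehicle treated cultures.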 To be noted: S. cerevisiae cln2 rad14 strain, stronger effect = higher value. Summed up: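 Test compounds were added to cln2 rad14 yeast cultures; inhibition of growth was then determined by comparison with vehicle treatment.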
A short description of assay [5]: NCI Yeast Anticancer Drug Screen. Data for the bub3 strain (AID 167). To be noted: S. cerevisiae bub3 mutant strain, stronger effect = higher value. Put shortly: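 Screening used yeast with an engineered genetic alteration affecting cell cycle control. Compound-exposed cultures were compared with vehicle cultures, and reduced growth was taken as inhibition.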
A short description of assay [6]: NCI Yeast Anticancer Drug Screen. Data for the mlh1 rad18 strain (AID 175). To be noted: S. cerevisiae mlh1 rad18 strain growth inhibition, stronger effect = higher value. Summed up:
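Inhibition values reflect reduced growth of mutant yeast versus vehicle-treated controls following compound exposure; the mutations affect DNA damage repair.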

Setting [7] is: at 5.0 µM (retest, dose inferred, filed as 0.5).
[8] abbreviates: at 50.0 µM (retest, dose inferred, filed as 5.0).

About 79,000 compounds went through this panel and 15% of them were active in at least one assay; those are over-represented in the sample as a whole. A number with no mark means an inactive call. Calls of active or inactive are those of the source. No stated cut-off is given here; in the data, active means growth inhibition above about 70%; inactive means the rest.

For the compound `Cc1ccnc2sc3ccccc3c(=O)c12`, the growth inhibition is 15% in assay [1] (setting [7]); 96% (active) in assay [1] (setting [8]); 86.8% (active) in assay [1] (at 50.0 µM); 14% in assay [2] (setting [7]); 93% (active) in assay [2] (setting [8]); 82.5% (active) in assay [2] (at 50.0 µM). In addition, the growth inhibition in assay [3] (setting [7]) is 4%; in assay [3] (setting [8]) it was 92% (active); in assay [3] (at 50.0 µM), 80.6% (active); in assay [4] (setting [7]), 4%; in assay [4] (setting [8]), 76% (active); in assay [4] (at 50.0 µM), 68.5%. In addition, the growth inhibition in assay [5] (setting [7]) is 6%; in assay [5] (setting [8]) it was 92% (active); in assay [5] (at 50.0 µM), 83.5% (active); in assay [6] (setting [7]), 11%; in assay [6] (setting [8]) it was 95% (active); in assay [6] (at 50.0 µM), 83.9% (active).
On to `C[C@]12CC[C@H](O)C[C@@H]1CC[C@@H]1[C@@H]2CC[C@]2(C)C=CC[C@@H]12`, for which the growth inhibition was -3% in assay [1] (setting [7]); 2% in assay [1] (setting [8]); 49.4% in assay [1] (at 50.0 µM); -7% in assay [2] (setting [7]); -4% in assay [2] (setting [8]); 33.4% in assay [2] (at 50.0 µM). Further, the growth inhibition in assay [3] (setting [7]) was -21%; in assay [3] (setting [8]), 1%; in assay [3] (at 50.0 µM) it was 46.8%; in assay [4] (setting [7]), -6%; in assay [4] (setting [8]), 0%; in assay [4] (at 50.0 µM), 77.5% (active). The growth inhibition is 9% in assay [5] (setting [7]); 23% in assay [5] (setting [8]); 95.1% (active) in assay [5] (at 50.0 µM); -24% in assay [6] (setting [7]); 33% in assay [6] (setting [8]); 58.8% in assay [6] (at 50.0 µM).
Turning to `NC(=O)N/N=C/c1ccc(Cl)s1`, the growth inhibition in assay [1] (setting [7]) was 4%; in assay [1] (setting [8]) it was 42%; in assay [1] (at 50.0 µM) it was 94.4% (active); in assay [2] (setting [7]) it was 4%; in assay [2] (setting [8]), 21%; in assay [2] (at 50.0 µM) it was 59%. Besides, the growth inhibition in assay [3] (setting [7]) was 2%; in assay [3] (setting [8]), 31%; in assay [3] (at 50.0 µM) it was 88.8% (active); in assay [4] (setting [7]) it was -1%; in assay [4] (setting [8]), 10%; in assay [4] (at 50.0 µM), 52.5%. The growth inhibition was 3% in assay [5] (setting [7]); 35% in assay [5] (setting [8]); 82.5% (active) in assay [5] (at 50.0 µM); 1% in assay [6] (setting [7]); 31% in assay [6] (setting [8]); 89.2% (active) in assay [6] (at 50.0 µM).
Take `O=C1c2ccccc2C(=O)c2c1ccc(O)c2O.[Cu]`: the growth inhibition in assay [1] (setting [7]) was 87% (active); in assay [1] (setting [8]), 92% (active); in assay [1] (at 50.0 µM), 98% (active); in assay [2] (setting [7]), 41%; in assay [2] (setting [8]), 95% (active); in assay [2] (at 50.0 µM), 96.7% (active). Also, the growth inhibition is 99% (active) in assay [3] (setting [7]); 96% (active) in assay [3] (setting [8]); 96.9% (active) in assay [3] (at 50.0 µM); 26% in assay [4] (setting [7]); 91% (active) in assay [4] (setting [8]); 33.1% in assay [4] (at 50.0 µM). Besides, the growth inhibition in assay [5] (setting [7]) is 86% (active); in assay [5] (setting [8]), 94% (active); in assay [5] (at 50.0 µM) it was 93.6% (active); in assay [6] (setting [7]), 66%; in assay [6] (setting [8]) it was 94% (active); in assay [6] (at 50.0 µM) it was 96.8% (active).
As for `CC1(C)CC(=O)C2=C(C1)OC1=C(CC(C)(C)CC1=O)C2c1ccccc1[N+](=O)[O-]` (configuration not stated), the growth inhibition in assay [1] (setting [7]) is 22%; in assay [1] (setting [8]), 22%; in assay [1] (at 50.0 µM), -21.8%; in assay [2] (setting [7]), 16%; in assay [2] (setting [8]), 12%; in assay [2] (at 50.0 µM), -13.3%. The growth inhibition in assay [3] (setting [7]) was 25%; in assay [3] (setting [8]), 19%; in assay [3] (at 50.0 µM), -13.5%; in assay [4] (setting [7]), 23%; in assay [4] (setting [8]), 41%; in assay [4] (at 50.0 µM) it was -7.3%. Also, the growth inhibition in assay [5] (setting [7]) is 9%; in assay [5] (setting [8]), 5%; in assay [5] (at 50.0 µM) it was -17.6%; in assay [6] (setting [7]), 24%; in assay [6] (setting [8]), 27%; in assay [6] (at 50.0 µM), -17.1%.
For `CCC(=O)C(=O)CC1CC(c2ccco2)=Nc2ccccc2S1` (configuration not stated), the growth inhibition in assay [1] (setting [7]) was 9%; in assay [1] (setting [8]), 97% (active); in assay [1] (at 50.0 µM), -0.45%; in assay [2] (setting [7]), 13%; in assay [2] (setting [8]) it was 98% (active); in assay [2] (at 50.0 µM) it was 5.65%. Also, the growth inhibition is 28% in assay [3] (setting [7]); 94% (active) in assay [3] (setting [8]); 22.6% in assay [3] (at 50.0 µM); 6% in assay [4] (setting [7]); 97% (active) in assay [4] (setting [8]); -24.4% in assay [4] (at 50.0 µM). Further, the growth inhibition in assay [5] (setting [7]) was 14%; in assay [5] (setting [8]), 96% (active); in assay [5] (at 50.0 µM) it was 6.35%; in assay [6] (setting [7]) it was 14%; in assay [6] (setting [8]), 98% (active); in assay [6] (at 50.0 µM) it was 18.5%.
Consider `COC(=O)c1cccc2c3ccccc3c3ccccc3c12`, for which the growth inhibition is 6% in assay [1] (setting [7]); 98% (active) in assay [1] (setting [8]); 97.1% (active) in assay [1] (at 50.0 µM); 15% in assay [2] (setting [7]); 98% (active) in assay [2] (setting [8]); 99.5% (active) in assay [2] (at 50.0 µM). The growth inhibition in assay [3] (setting [7]) was 8%; in assay [3] (setting [8]), 99% (active); in assay [3] (at 50.0 µM) it was 99.2% (active); in assay [4] (setting [7]), 6%; in assay [4] (setting [8]) it was 97% (active); in assay [4] (at 50.0 µM) it was 99.5% (active). Further, the growth inhibition in assay [5] (setting [7]) was 12%; in assay [5] (setting [8]), 97% (active); in assay [5] (at 50.0 µM), 97.8% (active); in assay [6] (setting [7]), 9%; in assay [6] (setting [8]), 99% (active); in assay [6] (at 50.0 µM), 99.2% (active).
As for `BrCc1ccccc1C[P+](c1ccccc1)(c1ccccc1)c1ccccc1`, the growth inhibition in assay [1] (setting [7]) was 55%; in assay [1] (setting [8]), 98% (active); in assay [1] (at 50.0 µM) it was 89.5% (active); in assay [2] (setting [7]), 52%; in assay [2] (setting [8]), 99% (active); in assay [2] (at 50.0 µM) it was 90.7% (active). Besides, the growth inhibition in assay [3] (setting [7]) was 54%; in assay [3] (setting [8]), 99% (active); in assay [3] (at 50.0 µM), 85.5% (active); in assay [4] (setting [7]), 25%; in assay [4] (setting [8]), 97% (active); in assay [4] (at 50.0 µM) it was 82.3% (active). Also, the growth inhibition in assay [5] (setting [7]) was 47%; in assay [5] (setting [8]), 98% (active); in assay [5] (at 50.0 µM), 89.7% (active); in assay [6] (setting [7]), 69%; in assay [6] (setting [8]), 98% (active); in assay [6] (at 50.0 µM) it was 88.2% (active).
As for `O=C1/C(=C\c2ccccc2)C(NC2CCCCC2)c2ccccc21` (configuration not stated), the growth inhibition in assay [1] (setting [7]) was 73% (active); in assay [1] (setting [8]), 99% (active); in assay [1] (at 50.0 µM), 99.6% (active); in assay [2] (setting [7]), 43%; in assay [2] (setting [8]), 99% (active); in assay [2] (at 50.0 µM), 99.7% (active). Moreover, the growth inhibition in assay [3] (setting [7]) was 65%; in assay [3] (setting [8]), 98% (active); in assay [3] (at 50.0 µM) it was 99.7% (active); in assay [4] (setting [7]), 37%; in assay [4] (setting [8]), 100% (active); in assay [4] (at 50.0 µM), 99.5% (active). For the same compound, the growth inhibition in assay [5] (setting [7]) was 75% (active); in assay [5] (setting [8]), 99% (active); in assay [5] (at 50.0 µM) it was 99.5% (active); in assay [6] (setting [7]), 74% (active); in assay [6] (setting [8]), 99% (active); in assay [6] (at 50.0 µM), 99.5% (active).
